Drawing on ChEMBL document CHEMBL1961873, “Compounds: GSK PKIS; Assays: Nanosyn kinase panel” (2012), this text covers inhibition for nine molecules.

The target of test [1] is T1, Inhibitor of nuclear factor kappa-B kinase subunit epsilon (Homo sapiens) (UniProt Q14164).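 Also: reported values are averaged percent inhibition figures against human IKKε.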
T1 sequence (whole entry): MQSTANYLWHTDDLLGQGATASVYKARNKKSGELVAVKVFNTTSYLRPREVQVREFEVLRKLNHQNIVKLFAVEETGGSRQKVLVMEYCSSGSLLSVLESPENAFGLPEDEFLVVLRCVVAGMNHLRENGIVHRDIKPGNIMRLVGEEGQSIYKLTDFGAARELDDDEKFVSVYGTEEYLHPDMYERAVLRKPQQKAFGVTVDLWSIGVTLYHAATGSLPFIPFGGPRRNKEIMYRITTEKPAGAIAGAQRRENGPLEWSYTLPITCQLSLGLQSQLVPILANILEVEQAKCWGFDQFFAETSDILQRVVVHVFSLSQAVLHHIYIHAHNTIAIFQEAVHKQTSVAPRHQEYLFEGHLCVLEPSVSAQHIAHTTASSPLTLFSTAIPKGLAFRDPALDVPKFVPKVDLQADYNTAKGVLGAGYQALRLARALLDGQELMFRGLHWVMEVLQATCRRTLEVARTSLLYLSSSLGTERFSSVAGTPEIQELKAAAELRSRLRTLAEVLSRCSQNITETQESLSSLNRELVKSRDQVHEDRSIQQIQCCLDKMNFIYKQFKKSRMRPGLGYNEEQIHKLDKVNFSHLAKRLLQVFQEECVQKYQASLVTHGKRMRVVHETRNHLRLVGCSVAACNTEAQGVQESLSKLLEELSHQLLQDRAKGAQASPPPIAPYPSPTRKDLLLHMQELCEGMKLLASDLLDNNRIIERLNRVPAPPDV
Conditions: at 1 µM.

Test [2] deals with T2, Serine/threonine-protein kinase Nek1 (Homo sapiens) (UniProt Q96PY6).
T2 sequence (whole entry): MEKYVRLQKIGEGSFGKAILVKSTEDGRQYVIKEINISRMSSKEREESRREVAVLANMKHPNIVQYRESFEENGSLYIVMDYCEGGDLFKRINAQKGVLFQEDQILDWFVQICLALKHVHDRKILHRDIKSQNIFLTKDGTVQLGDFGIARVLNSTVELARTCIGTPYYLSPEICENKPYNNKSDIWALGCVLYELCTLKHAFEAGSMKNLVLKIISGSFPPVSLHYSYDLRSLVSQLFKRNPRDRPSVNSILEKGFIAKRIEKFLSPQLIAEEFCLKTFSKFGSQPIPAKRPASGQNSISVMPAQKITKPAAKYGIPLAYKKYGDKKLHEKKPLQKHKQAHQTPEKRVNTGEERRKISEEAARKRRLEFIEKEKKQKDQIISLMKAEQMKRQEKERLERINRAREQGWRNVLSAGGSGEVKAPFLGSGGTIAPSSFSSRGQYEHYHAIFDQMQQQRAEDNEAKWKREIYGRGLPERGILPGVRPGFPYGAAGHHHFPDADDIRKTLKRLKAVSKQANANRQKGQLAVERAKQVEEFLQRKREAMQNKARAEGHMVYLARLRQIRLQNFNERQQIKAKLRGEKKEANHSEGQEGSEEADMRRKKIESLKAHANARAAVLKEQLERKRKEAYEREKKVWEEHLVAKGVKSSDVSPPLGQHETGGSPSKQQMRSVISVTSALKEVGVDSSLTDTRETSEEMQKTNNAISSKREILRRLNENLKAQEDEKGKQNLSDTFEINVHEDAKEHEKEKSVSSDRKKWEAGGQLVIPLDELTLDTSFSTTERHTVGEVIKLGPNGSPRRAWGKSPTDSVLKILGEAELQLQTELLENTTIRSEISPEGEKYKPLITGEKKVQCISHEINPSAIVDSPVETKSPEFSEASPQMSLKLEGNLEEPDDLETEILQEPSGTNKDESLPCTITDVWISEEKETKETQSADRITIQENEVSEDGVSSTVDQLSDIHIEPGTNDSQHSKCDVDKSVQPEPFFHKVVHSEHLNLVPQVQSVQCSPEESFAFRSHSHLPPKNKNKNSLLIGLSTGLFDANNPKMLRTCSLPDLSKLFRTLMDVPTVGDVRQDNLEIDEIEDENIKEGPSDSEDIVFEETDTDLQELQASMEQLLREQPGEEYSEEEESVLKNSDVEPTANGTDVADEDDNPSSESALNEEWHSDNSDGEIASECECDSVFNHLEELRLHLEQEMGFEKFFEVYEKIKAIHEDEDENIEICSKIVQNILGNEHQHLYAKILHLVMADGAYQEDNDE
The following applies: at 0.1 µM.

For test [3], the target named is T2, Serine/threonine-protein kinase Nek1 (Homo sapiens). The following applies: at 1 µM.
Test [4] addresses T3, Serine/threonine-protein kinase Nek2 (Homo sapiens) (UniProt P51955).
T3 sequence (whole entry): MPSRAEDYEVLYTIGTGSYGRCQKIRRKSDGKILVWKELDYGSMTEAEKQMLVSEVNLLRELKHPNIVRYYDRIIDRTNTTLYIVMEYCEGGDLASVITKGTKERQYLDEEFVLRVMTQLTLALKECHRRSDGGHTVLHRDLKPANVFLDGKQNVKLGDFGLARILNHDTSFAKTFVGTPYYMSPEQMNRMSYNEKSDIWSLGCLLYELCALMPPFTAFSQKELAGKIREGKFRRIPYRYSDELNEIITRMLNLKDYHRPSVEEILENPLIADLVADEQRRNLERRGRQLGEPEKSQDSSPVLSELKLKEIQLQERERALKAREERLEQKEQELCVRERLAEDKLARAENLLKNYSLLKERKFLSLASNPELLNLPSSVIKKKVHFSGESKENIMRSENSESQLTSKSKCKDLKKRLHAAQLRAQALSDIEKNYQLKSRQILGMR
The following applies: at 0.1 µM.

The target in test [5] is T3, Serine/threonine-protein kinase Nek2 (Homo sapiens). The following applies: at 1 µM.
Test [6] concerns the target Serine/threonine-protein kinase Nek6 (Homo sapiens) (UniProt Q9HC98). Conditions: at 0.1 µM.
Test [7] has the same target. The following applies: at 1 µM.
Test [8] has as its target Serine/threonine-protein kinase Nek7 (Homo sapiens) (UniProt Q8TDX7). Conditions: at 0.1 µM.
Test [9] has the same target. Conditions: at 1 µM.
Test [10] has as its target T4, Serine/threonine-protein kinase Nek9 (Homo sapiens) (UniProt Q8TD19).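 Also: reported value is the mean percent inhibition of NEK9.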
T4 sequence (whole entry): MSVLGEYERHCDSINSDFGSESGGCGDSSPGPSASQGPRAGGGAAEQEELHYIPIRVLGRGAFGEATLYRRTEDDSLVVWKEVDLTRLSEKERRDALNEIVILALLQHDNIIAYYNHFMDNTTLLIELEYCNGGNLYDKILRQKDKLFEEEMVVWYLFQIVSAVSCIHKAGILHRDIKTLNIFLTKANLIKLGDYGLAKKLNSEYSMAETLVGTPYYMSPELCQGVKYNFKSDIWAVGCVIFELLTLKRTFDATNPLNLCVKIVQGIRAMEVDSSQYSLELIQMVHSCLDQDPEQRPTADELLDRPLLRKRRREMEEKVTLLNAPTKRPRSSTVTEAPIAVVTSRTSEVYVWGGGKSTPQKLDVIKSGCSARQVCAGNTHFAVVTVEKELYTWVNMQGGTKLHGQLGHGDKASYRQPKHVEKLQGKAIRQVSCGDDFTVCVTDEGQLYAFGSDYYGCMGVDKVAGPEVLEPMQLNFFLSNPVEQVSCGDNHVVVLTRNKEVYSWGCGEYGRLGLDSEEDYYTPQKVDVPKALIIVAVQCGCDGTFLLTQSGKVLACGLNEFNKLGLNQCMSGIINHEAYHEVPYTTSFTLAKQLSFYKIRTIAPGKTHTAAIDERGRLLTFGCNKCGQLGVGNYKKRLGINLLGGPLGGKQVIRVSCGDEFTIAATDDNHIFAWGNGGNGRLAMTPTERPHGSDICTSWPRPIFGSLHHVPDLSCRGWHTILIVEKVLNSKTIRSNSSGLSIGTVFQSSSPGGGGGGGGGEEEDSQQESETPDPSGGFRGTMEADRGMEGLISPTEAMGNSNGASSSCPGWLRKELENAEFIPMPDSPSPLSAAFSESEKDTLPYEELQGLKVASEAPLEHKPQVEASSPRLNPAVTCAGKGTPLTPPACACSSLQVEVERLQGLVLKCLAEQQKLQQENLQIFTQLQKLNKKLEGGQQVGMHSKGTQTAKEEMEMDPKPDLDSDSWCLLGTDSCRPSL
Conditions: at 0.1 µM.

Sequence of Serine/threonine-protein kinase Nek7 (Homo sapiens) (Q8TDX7 whole entry, looked up): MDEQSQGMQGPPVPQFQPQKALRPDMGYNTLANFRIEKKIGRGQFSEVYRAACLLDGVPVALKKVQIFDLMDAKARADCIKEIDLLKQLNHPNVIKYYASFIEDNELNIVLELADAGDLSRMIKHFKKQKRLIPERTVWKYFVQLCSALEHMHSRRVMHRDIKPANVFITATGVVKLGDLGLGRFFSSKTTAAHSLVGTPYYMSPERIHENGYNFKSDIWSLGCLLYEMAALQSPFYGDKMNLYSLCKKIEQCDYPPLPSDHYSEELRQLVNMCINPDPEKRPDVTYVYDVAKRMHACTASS
Sequence of Serine/threonine-protein kinase Nek6 (Homo sapiens) (Q9HC98 whole entry): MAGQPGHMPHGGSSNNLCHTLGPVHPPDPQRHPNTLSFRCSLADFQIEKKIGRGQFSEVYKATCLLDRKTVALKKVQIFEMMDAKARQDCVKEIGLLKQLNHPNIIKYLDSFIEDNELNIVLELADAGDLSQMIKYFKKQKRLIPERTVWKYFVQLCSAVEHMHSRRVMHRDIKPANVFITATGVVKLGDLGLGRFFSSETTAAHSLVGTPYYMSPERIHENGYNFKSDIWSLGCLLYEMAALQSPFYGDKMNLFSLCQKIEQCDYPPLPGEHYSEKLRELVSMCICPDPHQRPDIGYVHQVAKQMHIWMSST

For `COc1cc2ncnc(Nc3ccc(C)c(O)c3)c2cc1OC`, the inhibition came out at 6.95% in test [1]; 3.4% in test [2]; 5.46% in [3]; 5.78% in [4]; 7.02% in [5]; 3.27% in [6]. The inhibition stood at 4.18% in test [7], 4.88% in [8], 4.92% in [9] and 6.41% in [10].

In the case of `Nc1nccc(-c2c(-c3ccc(F)cc3)nn3cc(C(F)(F)F)ccc23)n1`, the inhibition in test [1] was 0.39%; in test [2], -0.26%; in test [3], -0.62%; in [4], 0%; in [5] it was 1.3%; in test [6], 0.29%. The inhibition was -2.61% in [7], -1.44% in test [8], 0.7% in test [9] and 0.57% in test [10].

With `COc1cc(/C=N/Nc2ncnc3c2cnn3C(C)C)ccc1O`, the inhibition in test [1] was 1.92%; in test [2], 2.42%; in test [3], 10.4%; in [4], 2.62%; in test [5] it was 6.4%; in test [6], 2.57%. Also, the inhibition in test [7] is 1.52%; in test [8], 5.39%; in [9], 2.72%; in test [10], -0.27%.

Take `Cc1cc(O)cc(C)c1/C=C/c1cncc(C(=O)N(C)C)c1`: the inhibition in [1] turned out to be 2.2%; in test [2], 2.11%; in [3] it was 5.18%; in test [4], 2.6%; in [5], 3.87%; in test [6], 2.43%. The inhibition came to 0.38% in test [7], 3.87% in [8], 4.65% in test [9] and 11.4% in [10].

As to `NS(=O)(=O)c1ccc(NC=C2C(=O)Nc3ccc4ncsc4c32)cc1`, the inhibition in [1] came out at 65.4%; in test [2], 3.02%; in test [3], 6.96%; in test [4], 5.94%; in [5] it was 8.12%; in test [6] it was 1.57%. Also, the inhibition turned out to be 7.78% in test [7], 7.6% in test [8], 13.9% in test [9] and 9.07% in [10].

As for `Cc1nc(-c2ccccc2)n2nc(NCCCN3CCOCC3)ncc12`, the inhibition in test [1] is 6.26%; in test [2], 1.82%; in test [3] it was 1.68%; in test [4], 3.14%; in [5] it was 1.97%; in test [6] it was -0.18%. Also, the inhibition in test [7] was determined as 3.25%; in [8] it was 1.2%; in test [9], 2.34%; in test [10], 7.69%.

Turning to `CN(C)c1cc2c(Nc3ccc4c(cnn4Cc4ccccc4)c3)ncnc2cn1`, the inhibition in test [1] came out at 3.38%; in test [2], 0.59%; in test [3] it was 2.49%; in test [4] it was 3.29%; in [5], 3.45%; in test [6], 0.57%. Besides, the inhibition in test [7] was determined as 2.34%; in test [8], 1.52%; in test [9] it was 1.66%; in test [10] it was 6.89%.

Consider `CC(C)c1ccc(Nc2nccc(-c3cnn4ncccc34)n2)cc1`, for which the inhibition was 7.95% in test [1]; 3.1% in [2]; 13.5% in [3]; 3.86% in test [4]; 8.45% in test [5]; 1.7% in test [6]. Moreover, the inhibition was 3.3% in [7], 3.35% in test [8], 4.87% in test [9] and 11.3% in test [10].

With `Cc1ccc2c(-c3ccnc(Nc4ccc5c(c4)OCCO5)n3)c(-c3ccc(C(F)(F)F)cc3)nn2n1`, the inhibition in test [1] was -0.03%; in test [2] it was 0.53%; in [3], 1.72%; in test [4] it was 1.37%; in [5], 1.37%; in test [6] it was 0.53%. Moreover, the inhibition is -0.1% in [7], -0.01% in test [8], 0% in test [9] and 1.38% in [10].

For orientation: inhibition means the relative decrease from the control value, in per cent.
